These results are taken from PubChem BioAssay (NCATS).

Each structure is given as a SMILES string. Where “and” joins values, the source holds several entries; their conditions need not be identical. Equal entries are not always repeated. Records with an inconclusive call do not appear. A number with no mark means an inactive call. Calls of active or inactive are those of the source. The call rests on the fitted dose curve; in most records, active means well fitted cell-killing curve with a large enough effect; inconclusive means small, poorly fitted or top-dose-only effect, or effect the other way; inactive means flat fitted curve, though single readings scatter.
On the % scale 0 is the no-effect control and ±100 the full control effect; potency means the concentration at half of the fitted maximal effect.

This experiment has as its system Tov112D. Nature of the experiment: Primary qHTS to identify gynecologic anti-cancer compounds using libraries of approved drugs and bioactive compounds (AID 1345084). Further: nearly all actives have a fitted effect of over 55% in size. The following applies: Gynecologic cancer cell panel viability, ATPlite luminescence, 48 h; series mostly up to 57.5 µM; activity change, negative = cytotoxicity: at the top concentration. In a few lines:
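In this quantitative HTS, cell killing is estimated from loss of ATP-dependent luciferase light. Cells see five compound concentrations over a 48 h exposure.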
With `COc1nc(C)nc(Cl)c1NC1=NCCN1`, the “activity change, negative = cytotoxicity” value is 9.47%.
Take `Cc1cc(C(C)(C)C)cc(C)c1CC1=NCCN1`: the “activity change, negative = cytotoxicity” value is -8.83%.
With `C[C@H]1c2cccc(O)c2C(O)=C2C(=O)[C@]3(O)C(O)=C(C(N)=O)C(=O)[C@@H](N(C)C)[C@@H]3[C@@H](O)[C@@H]21`, the “activity change, negative = cytotoxicity” value is 26%.
The same measure, in the same setting: the figure for `CC(C)C(=O)Nc1ccc([N+](=O)[O-])c(C(F)(F)F)c1` is -13.5%.
Take `COC(=O)Nc1nc2ccc(C(=O)c3cccs3)cc2[nH]1`: the Potency was 316 nM (active).
On to `Cc1ccc(-c2cc(C(F)(F)F)nn2-c2ccc(S(N)(=O)=O)cc2)cc1`, for which the Potency entry is “inactive”.
With `NCCc1cnc[nH]1`, the “activity change, negative = cytotoxicity” value was 3.04%.
On the same count and under the same terms, the figure for `CC1(CN2CCC(n3c(=O)[nH]c4ccccc43)CC2)OCc2ccccc2-n2cccc21` (stereo not drawn) is -0.862%; for `CCN1CCCC1CNC(=O)c1cc(S(=O)(=O)CC)c(N)cc1OC` (stereo not drawn) it is 4.76%; for `CCc1cccc2c3c([nH]c12)C(CC)(CC(=O)O)OCC3` (stereo not drawn) it is -3.18%.
For the compound `CC(COc1ccccc1)N(CCCl)Cc1ccccc1` (stereo not drawn), the “activity change, negative = cytotoxicity” value was -3.34%.
For the compound `Nc1nc2c(ncn2COC(CO)CO)c(=O)[nH]1`, the “activity change, negative = cytotoxicity” value is 0.42%.
Consider `O=C(CCCN1CCC(O)(c2ccc(Cl)cc2)CC1)c1ccc(F)cc1`, for which the “activity change, negative = cytotoxicity” value is -27%.
For the compound `Clc1ccccc1C(c1ccccc1)(c1ccccc1)n1ccnc1`, the “activity change, negative = cytotoxicity” value was -10.7%.
As for `Cn1ccc2cc3c(cc21)CCN3C(=O)Nc1cccnc1`, the “activity change, negative = cytotoxicity” value is -1.73% [at 25.3 µM].
With `O=C(C1CCCCC1)N1CC(=O)N2CCc3ccccc3C2C1` (stereo not drawn), the “activity change, negative = cytotoxicity” value was -9.89%.
Consider `O=C(c1ccc(F)cc1)C1CCN(CCn2c(=O)[nH]c3ccccc3c2=O)CC1`, for which the Potency entry is “inactive”.
Regarding `Clc1ccc2nsnc2c1NC1=NCCN1`, the “activity change, negative = cytotoxicity” value is -0.567%.
`CN1C(C(=O)Nc2ccccn2)=C(O)c2ccccc2S1(=O)=O`: the “activity change, negative = cytotoxicity” value is -6.13%.
`CS(=O)(=O)CCNCc1ccc(-c2ccc3ncnc(Nc4ccc(OCc5cccc(F)c5)c(Cl)c4)c3c2)o1`: the Potency entry is “inactive”.
Consider `Clc1ccc2c(c1)C(N1CCNCC1)=Nc1ccccc1O2`, for which the Potency result was “inactive”.
For the compound `CN1CCN(C2=Nc3cc(Cl)ccc3Nc3ccccc32)CC1`, the “activity change, negative = cytotoxicity” value was -18.4%.
Same read-out and setting: the figure for `COc1ccc(CCN(C)CCCC(C#N)(c2ccc(OC)c(OC)c2)C(C)C)cc1OC` (stereo not drawn) is -10.4%; for `CN(CCOc1ccc(NS(C)(=O)=O)cc1)CCc1ccc(NS(C)(=O)=O)cc1` it is 7.01%; for `COc1ccc(C2CNC(=O)C2)cc1OC1CCCC1` (stereo not drawn) it is -4.66%.
The same measure, in the same setting: the result for `CN1CCC(=C2c3ccccc3CC(=O)c3sccc32)CC1` reads -8.23%.
Regarding `Cc1cc(C(C)(C)C)c(O)c(C)c1CC1=NCCN1`, the Potency result was “inactive”.
For `CN1CCN(CCCN2c3ccccc3Sc3ccc(Cl)cc32)CC1`, the “activity change, negative = cytotoxicity” value is 8.33%.
On the same count and under the same terms, the figure for `Clc1ccc(C(c2ccccc2Cl)C(Cl)Cl)cc1` (stereo not drawn) is -4.15%; for `CC(C)(C)C(=O)Oc1ccc(S(=O)(=O)Nc2ccccc2C(=O)NCC(=O)O)cc1` it is 1.03%.
In the case of `CC(CCc1ccc(O)cc1)NCCc1ccc(O)c(O)c1` (stereo not drawn), the “activity change, negative = cytotoxicity” value was -0.282%.
For `CC[C@@]1(O)C(=O)OCc2c1cc1n(c2=O)Cc2cc3c(CN(C)C)c(O)ccc3nc2-1`, the Potency was 316 nM (active) and 1.41 µM (active).
For the compound `CNCCCC12CCC(c3ccccc31)c1ccccc12`, the Potency result is “inactive”.
